Compound activity from PubChem.
Most compounds without a hit are left out; they make up all but 4% or so of the library.
Rv3671c inh = inhibits the M. tuberculosis serine protease Rv3671c. P9WHR9. inhibition, % at 5.96 µM. actives 0.048% (n = 320,000). AID 2606; in the data active = inhibition above about 38%;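 also: extracellular domain of Rv3671c used as enzyme; 0% = enzyme with DMSO and 100% = no enzyme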
Target sequence (P9WHR9 whole entry, looked up, the tested form may be a part): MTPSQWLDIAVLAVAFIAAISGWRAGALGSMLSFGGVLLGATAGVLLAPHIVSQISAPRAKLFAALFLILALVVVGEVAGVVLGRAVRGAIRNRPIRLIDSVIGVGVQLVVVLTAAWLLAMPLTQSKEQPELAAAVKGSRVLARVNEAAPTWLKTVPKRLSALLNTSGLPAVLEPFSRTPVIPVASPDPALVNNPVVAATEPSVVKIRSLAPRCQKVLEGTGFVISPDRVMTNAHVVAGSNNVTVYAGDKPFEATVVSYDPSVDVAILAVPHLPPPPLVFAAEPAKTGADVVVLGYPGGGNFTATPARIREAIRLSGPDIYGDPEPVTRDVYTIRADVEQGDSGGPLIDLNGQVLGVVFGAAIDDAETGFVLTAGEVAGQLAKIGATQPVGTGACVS
RecA splice inh = Mtb RecA intein splicing inhibition; P9WHJ3; cell-free RecA intein splicing, fluorescence; inhibition, % (test concentration not listed); actives 0.75% (n = 290,000); AID 2221; in the data active = inhibition above about 30%; inconclusive = no clear call, values can overlap the other calls;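 also: 0% = vehicle wells and 100% = reference inhibitor control wells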
Mtb FBA inh = inhibits M. tuberculosis FBA enzyme. actives 2.3% (n = 360,000). purified M. tuberculosis FBA, fluorescence read-out. inhibition, % at 1 µM. P9WQA3; in the data active = inhibition above about 27%;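 also: 0% = vehicle and 100% = reference inhibitor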
GDH-TPI inh = inhibits GDH-TPI coupling enzymes, artifact for Mtb FBA screen; GDH-TPI coupled enzyme counterscreen, NADH absorbance; actives 1.2% (n = 360,000); inhibition, % at 4.8 µM; in the data active = inhibition above about 30%;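 also: 0% = DMSO wells and 100% = wells lacking the enzyme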
UGM FP inh = Mtb UDP-galactopyranose mutase inhibition; P9WIQ1; purified UGM, fluorescence polarization probe displacement; inhibition, % at 10 µM; actives 0.06% (n = 320,000); AID 504406; in the data active = inhibition above about 10%, passing the limit was not always enough; inconclusive = no clear call, values can overlap the other calls
Mtb betalactam = beta-lactam sensitization of Mtb H37Rv; inhibition, % at 25 µM; AID 434955; M. tuberculosis H37Rv growth with meropenem, percent inhibition; actives 0.27% (n = 330,000); call rule not given here;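 also: growth measured after seven days incubation then overnight dye step; 0% = bacteria only wells and 100% = bacteria with antibiotic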
Numbers without * were called inactive.

`CCCCCc1c(C)[nH]c2nc3ccccc3n2c1=O` gave Rv3671c inh -5.4, RecA splice inh 0.6, Mtb FBA inh 0.8, GDH-TPI inh 1.3, UGM FP inh 1.0 and Mtb betalactam 0.7.
For COc1ccc(/C=N\NC(=O)/C(=C\Nc2nccc(C)n2)NC(=O)c2ccccc2)cc1 the results were Rv3671c inh 7.0, RecA splice inh -1.9, Mtb FBA inh -0.1, GDH-TPI inh 63.0*, UGM FP inh 0.3 and Mtb betalactam -2.2.
Screening NS(=O)(=O)c1ccc(N/N=C/c2ccc[nH]2)c([N+](=O)[O-])c1 returned Rv3671c inh -2.1, RecA splice inh -2.1, Mtb FBA inh -7.7, GDH-TPI inh 72.7*, UGM FP inh 1.5 and Mtb betalactam 3.6.
CCCN1CCN(C(=O)c2ccc(F)c(S(=O)(=O)N3CCOCC3)c2)CC1 was read as Rv3671c inh 0.8, Mtb FBA inh 0.8, GDH-TPI inh -8.4, UGM FP inh -0.9 and Mtb betalactam -4.2.
Screening CC(=O)/C(N=Nc1ccc(C(=O)O)cc1[N+](=O)[O-])=C(\C)O returned Rv3671c inh 0.8, RecA splice inh 2.7, Mtb FBA inh -1.8, GDH-TPI inh 68.8*, UGM FP inh 1.2 and Mtb betalactam 0.3.
Screening Cc1ccccc1C(=O)Nc1ccc(C(=O)N/N=C/c2ccc(O)cc2)cc1 returned Rv3671c inh -6.7, RecA splice inh -0.1, Mtb FBA inh 3.6, GDH-TPI inh 33.8*, UGM FP inh 0.4 and Mtb betalactam 9.2.
`Cc1ccsc1/C=N/NC(=O)c1ccc(Cn2cc(Br)cn2)o1` gave Rv3671c inh -11.6, RecA splice inh -1.9, Mtb FBA inh 1.9, GDH-TPI inh 35.0*, UGM FP inh 0.5 and Mtb betalactam -4.4.
Screening C[C@H]1CN([C@@H](C)CO)C(=O)CCCn2nncc2CO[C@@H]1CN(C)S(=O)(=O)c1ccc(-n2cccn2)cc1 returned Mtb FBA inh 1.2 and GDH-TPI inh 13.2.
For COc1ccc(C(C(=O)NC(C)(C)C)N(Cc2cccnc2)C(=O)CCC(=O)Nc2cc(C)on2)cc1 (stereo unspecified) the results were Rv3671c inh 6.4, RecA splice inh 0.7, Mtb FBA inh 3.6, GDH-TPI inh 3.7, UGM FP inh -5.7 and Mtb betalactam 3.9.
O=C(Nc1nc2cc3c(cc2s1)OCO3)c1ccco1 was read as RecA splice inh -0.5, Mtb FBA inh 1.5 and GDH-TPI inh 34.9*.
For C(=N\Nc1nc2ccccc2[nH]1)/c1cccs1 the results were Rv3671c inh -5.8, RecA splice inh 3.1, Mtb FBA inh -4.8, GDH-TPI inh 3.8, UGM FP inh 5.2 and Mtb betalactam 80.0.
`O=C(N/N=C/c1ccc(Br)o1)/C(=C/c1ccc([N+](=O)[O-])cc1)NC(=O)c1ccccc1` gave Rv3671c inh 5.5, RecA splice inh 9.8, Mtb FBA inh 2.8, GDH-TPI inh 46.5*, UGM FP inh 1.5 and Mtb betalactam 3.3.
For Cc1ccc(Cn2c(=N)c(C(=O)NCC3CCCO3)cc3c(=O)n4ccccc4nc32)cc1 (stereo unspecified) the results were Rv3671c inh -3.5, RecA splice inh inactive, Mtb FBA inh 162.1*, GDH-TPI inh 4.2, UGM FP inh 1.3 and Mtb betalactam 8.3.
Screening CC1(C)Cc2c(C#N)c(NC3CCCCC3)nc(-c3ccco3)c2CO1 returned Rv3671c inh 0.8, RecA splice inh -13.1, Mtb FBA inh 15.1, GDH-TPI inh 9.6, UGM FP inh -1.0 and Mtb betalactam 3.5.
For Cc1ccc(C(=O)Oc2ccc([N+](=O)[O-])cc2)cc1S(=O)(=O)N1CCCCCC1 the results were Rv3671c inh 1.3, RecA splice inh 30.2*, Mtb FBA inh -5.3, GDH-TPI inh -2.2, UGM FP inh 1.3 and Mtb betalactam 4.3.
Screening CCCc1c(C(=O)N/N=C/c2cccc3ccccc23)nnn1-c1nonc1N returned Rv3671c inh -17.4, RecA splice inh -0.2, Mtb FBA inh 1.5, GDH-TPI inh 31.9*, UGM FP inh 0.0 and Mtb betalactam -1.0.
Screening CCOC(=O)c1[nH]c2ccc(OC)cc2c1NC(=O)NC(C)C returned Rv3671c inh -2.7, RecA splice inh -2.5, Mtb FBA inh 34.8*, GDH-TPI inh 2.3, UGM FP inh 0.1 and Mtb betalactam 4.0.
Screening Cc1ccc(C)c(/C(O)=C2\C(=O)C(=O)N(Cc3cccnc3)C2c2cccnc2)c1 (stereo unspecified) returned Rv3671c inh -0.2, RecA splice inh 2.2, Mtb FBA inh -16.2, GDH-TPI inh 37.5*, UGM FP inh -1.3 and Mtb betalactam -1.4.
Screening Cc1ccc(C)c(C(=O)CCC(=O)Nc2ccc(N3CCN(C)CC3)cc2C)c1 returned Rv3671c inh -3.1, Mtb FBA inh 3.6, GDH-TPI inh -1.3, UGM FP inh -0.1 and Mtb betalactam 10.0.
COc1ccc(Cl)cc1NC(=O)c1sc2nc(C)nc(N3CCOCC3)c2c1C was read as Rv3671c inh -6.3, RecA splice inh 3.4, Mtb FBA inh -7.1, GDH-TPI inh -10.9, UGM FP inh 1.8 and Mtb betalactam -1.5.
For COc1ccc(-c2cc(=O)oc3cc(OCC(=O)NCC4CCC(C(=O)O)CC4)ccc23)cc1 (stereo unspecified) the results were Rv3671c inh -3.9, RecA splice inh 9.2, Mtb FBA inh 5.8, GDH-TPI inh 33.3*, UGM FP inh -0.3 and Mtb betalactam 0.3.
Screening Nc1ccc2c(c1)oc1ccccc12 returned Rv3671c inh 0.2, RecA splice inh 4.1, Mtb FBA inh 57.3*, GDH-TPI inh 12.7, UGM FP inh -0.5 and Mtb betalactam 99.8.
For COc1ccc2c(c1O)-c1c(OC)c(OC)cc3c1[C@H](C2)N(C)CC3 the results were Rv3671c inh 0.8, Mtb FBA inh 4.4, GDH-TPI inh 10.1, UGM FP inh 0.5 and Mtb betalactam -1.2.
`COCCNc1ncnc2c1ncn2[C@H]1CN(Cc2ccco2)C[C@@H](CO)O1` gave Mtb FBA inh 5.7 and GDH-TPI inh 14.3.
`O=C(NCCCN1CCOCC1)c1cc2c(s1)CCCC2` gave Rv3671c inh -11.3, RecA splice inh 1.3, Mtb FBA inh 2.3, GDH-TPI inh 6.3, UGM FP inh -1.2 and Mtb betalactam -8.4.
Screening CCc1cc(=O)oc2cc(OC(=O)c3ccco3)ccc12 returned Rv3671c inh -3.5, RecA splice inh 26.2, Mtb FBA inh active, GDH-TPI inh 3.1, UGM FP inh -0.6 and Mtb betalactam -18.9.
Screening C(=N\N1CCOCC1)/c1nc(-c2ccccc2)n2ccccc12 returned Rv3671c inh -7.2, RecA splice inh -2.0, Mtb FBA inh 1.1, GDH-TPI inh 34.1*, UGM FP inh 1.2 and Mtb betalactam -4.9.
`N=c1c(C(=O)NCC2CCCO2)cc2c(=O)n3ccccc3nc2n1Cc1ccccc1` (stereo unspecified) gave Rv3671c inh 6.0, RecA splice inh inactive, Mtb FBA inh active, GDH-TPI inh 17.6, UGM FP inh -1.2 and Mtb betalactam 1.7.
